Many of the other results were omitted from the sample, so hits are more common in it than they were.
TNAP act mid DEA: human TNAP enzyme activators, primary screen, biochemical, luminescent, intermediate phosphate acceptor level | purified TNAP, CDP-star luminescence, 100 mM DEA, 30 min; active compounds read high; scale: 0 levamisole-inhibited, 1 vehicle-only enzyme | activation factor at 20 µM | Alkaline phosphatase, tissue-nonspecific isozyme (Homo sapiens), P05186 | 64,000 tested, under 10 active;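 active = activation factor of at least 2 at 20 µM, relative to controls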
Target sequence (P05186 whole entry, looked up): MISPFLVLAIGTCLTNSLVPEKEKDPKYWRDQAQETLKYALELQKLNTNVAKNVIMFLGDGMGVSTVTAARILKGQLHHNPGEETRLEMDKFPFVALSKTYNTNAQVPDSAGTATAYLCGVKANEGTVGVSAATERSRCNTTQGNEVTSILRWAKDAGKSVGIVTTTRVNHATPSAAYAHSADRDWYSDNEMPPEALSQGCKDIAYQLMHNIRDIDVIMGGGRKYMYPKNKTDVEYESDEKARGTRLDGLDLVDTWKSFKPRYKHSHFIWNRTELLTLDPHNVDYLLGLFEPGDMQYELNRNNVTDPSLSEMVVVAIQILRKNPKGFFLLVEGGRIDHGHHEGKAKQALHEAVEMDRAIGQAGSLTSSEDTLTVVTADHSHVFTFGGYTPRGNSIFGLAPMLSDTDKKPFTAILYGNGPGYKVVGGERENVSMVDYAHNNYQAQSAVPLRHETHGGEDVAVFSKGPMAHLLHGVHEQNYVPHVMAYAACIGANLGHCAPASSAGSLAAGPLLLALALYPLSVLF
PLAP activator: PLAP enzyme activators, biochemical, luminescence, HTS; Alkaline phosphatase, placental type (Homo sapiens), P05187; purified PLAP enzyme, luminescent substrate read-out; active compounds read high; activation fold at 20 µM; 1.2% of 96,000 active; in the data active = activation fold above about 2
Ec RNAP inh: E. coli RNAP inhibitors, biochemical; E. coli RNA polymerase, fluorescence transcription assay; 0.2% of 62,000 active; DNA-directed RNA polymerase subunit beta (Escherichia coli (strain K12)), P0A8V2; inhibition, %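 (tested at 10 µM)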; AID 559, 2006; in the data active = inhibition above about 20%;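 note: 0% = enzyme without compound and 100% = no enzyme blank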
Active calls of the source: *; x = not tested or not shown.

SMILES	TNAP act mid DEA	PLAP activator	Ec RNAP inh
O=C(NNC1=C(C(=O)C(F)(F)F)CCC1)c1ccccc1Cl	x	2.1*	x
O=S(=O)(c1ccccc1F)N(Cc1ccco1)Cc1nnc(-c2ccccc2Br)o1	0.9	1.2	-3
CCOCCCNC(=O)Cc1c(C(=O)O)[nH]c2ccc(Cl)cc12	1	x	5
Cc1ccc(C2=Nc3ccccc3NC(C)(c3ccc(C)o3)C2)o1 (configuration not stated)	0.9	1.3	-16
CCOc1ccc(NC(=O)CN(C)CC(=O)Nc2cc(Cl)ccc2C#N)cc1OCC	x	2.1*	x
Cc1ccccc1-n1c(SCc2ccccn2)nc2n[nH]c(C)c2c1=N	x	2.3*	x
CCOC(=O)N1CCC(NC(=O)C2CCN(C(=O)N3CCOc4ccccc43)CC2)CC1	0.9	2.1*	0
CC(=O)C1=C(C)Nc2cc(C(F)(F)F)ccc2S1	0.9	1.3	62*
Cc1ccc(N2C(=O)CC(Sc3ncn[nH]3)C2=O)cc1C (configuration not stated)	x	1	x
CC(C)n1c(=S)[nH]c2ccccc21	x	1.8	x
CCc1ccc(-c2cc(C(F)(F)F)n3nc(C(=O)Nc4cnn(Cc5ccc(C)cc5)c4)cc3n2)s1	x	1.1	x
CS(=O)(=O)N(CC(=O)N1CCC(C(N)=O)CC1)c1ccc(Oc2ccccc2)cc1	1	1.2	2
O=S(=O)(c1ccc2nc(COc3ccccc3)[nH]c2c1)N1CCOCC1	1	2*	3
CCOC(=O)C1CCN(Cc2ccc(Cl)c(Cl)c2)CC1	x	2*	x
CCc1cccc(NC(=O)Cn2cccc2)c1	0.9	1	8
CCN(CC(=O)NCCc1ccc(S(N)(=O)=O)cc1)Cc1nc2cc(OC)c(OC)cc2c(=O)[nH]1	x	2.9*	x
O=C(CNC(=O)c1cnccn1)Nc1ccc(F)c(F)c1F	0.9	1	11
Cc1ccc(C2C3=C(CC(C)(C)CC3=O)N(CCN3CCOCC3)C3=C2C(=O)CC(C)(C)C3)cc1	1.1	2.1*	-3
C=C(C)Cn1c(Sc2nc3ccccc3[nH]2)nc2c1c(=O)[nH]c(=O)n2C	1	2.1*	9
CC(NCc1ccc2c(c1)OCO2)C(=O)NC1CCCc2ccccc21 (configuration not stated)	x	1	x
Nc1nc(SCc2nc3scc(-c4cccs4)c3c(=O)[nH]2)n[nH]1	1	2.5*	2
O=C(CCc1nc2cccnc2n1Cc1ccccc1)NCCc1ccc(Cl)cc1	x	1.4	x
CCC(=O)c1cn(CC(=O)NCc2cccnc2)c2ccccc12	1	0.9	6
O=C(NC1CC1)C1C2C3C4CC5C3C5C4C12 (configuration not stated)	0.8	1	7
Cc1ccc(C)c(Nc2ncnc3nc[nH]c23)c1	1.1	2.4*	8
SMILES	TNAP act mid DEA	PLAP activator	Ec RNAP inh
CCCCN(CC)CCCNC(=O)c1cc2c(=O)n(C)c3ccccc3c2n1C	0.9	x	7
O=C(Nc1ccccn1)c1cccc(S(=O)(=O)N2CCOCC2)c1	1	1.1	2
COCCCn1c(-c2ccc(Cl)cc2)n[nH]c1=S	x	1.8	x
O=S(=O)(c1ccc2nc(Cc3ccccc3)[nH]c2c1)N1CCOCC1	1	2.2*	0
Cn1cccc1Cc1nnc(SCC(=O)Nc2ccc3c(c2)OCO3)n1-c1ccc(F)cc1	1	1.4	4
CCN(CC(=O)NCCc1ccc(S(N)(=O)=O)cc1)Cc1nc2ccccc2c(=O)[nH]1	1	x	1
COCCN(CC(=O)NCc1ccc(OC)cc1)C(=O)CCC(=O)Nc1nccs1	1	1	5
COC(=O)c1ccc(CN2C(=O)NC3(CCCCC3C)C2=O)o1 (configuration not stated)	0.9	1	9
CCC(c1nnc(SCC(=O)NCCc2ccc(Cl)cc2Cl)o1)N(C)C (configuration not stated)	0.9	1.9	10
Cc1cc(C)c2c(CC(=O)N(CCC#N)Cc3cccnc3)coc2c1	0.9	1.4	3
COc1cccc2sc(Nc3nnc(-c4cccs4)o3)nc12	1	1	-5
O=C(NCc1ccco1)c1ccccc1NS(=O)(=O)c1ccc(Cl)s1	x	2.1*	x
COc1cccc(NC(=S)NNC(=O)C(C)n2nc(C)c([N+](=O)[O-])c2C)c1 (configuration not stated)	x	2.1*	x
O=C(c1ccccc1)c1ccc2nc[nH]c2c1	0.9	2*	7
COC(=O)CSc1ncc(C#N)c(N)n1	0.9	1.1	5
Cc1cc(NCCCn2ccnc2)n2nc(C)c(-c3ccccc3)c2n1	x	1.6	x
CCCC(=O)Nc1ccc2c(c1)nc(CN1CCCC1)n2C	x	0.8	x
OCCNc1nc2ccc(Cl)cc2[nH]1	0.9	1.2	-9
COc1cc(Cl)c(C)cc1NC(=O)CNC(=O)Cn1cnc2ccccc2c1=O	x	1.2	x
CCC(C)c1ccc(NC(=O)COC(=O)C2=COCCO2)cc1 (configuration not stated)	x	0.9	x
O=C(Nc1cccc(OC(F)(F)F)c1)c1ccc(Br)o1	2.3*	0.6	-7
Cc1cc(N2CCN(c3ccccc3)CC2)nc(-c2ccccc2O)n1	x	1.2	x
CC(C)CCN1C(=O)c2ccc(C(=O)NCC3CCCO3)cc2C1=O (configuration not stated)	0.9	1.1	-10
CCOCCCNC(=O)c1c(C)c(C(=O)OCC)n(C)c1C	1	1.3	-7
O=C(NC1CCS(=O)(=O)C1)c1c(NC(=O)C2COc3ccccc3O2)sc2c1CCCC2 (configuration not stated)	0.9	0.8	32*
SMILES	TNAP act mid DEA	PLAP activator	Ec RNAP inh
O=C(COc1ccccc1Cl)NC(=O)NC1CCCC1	0.9	0.7	7
Cc1oc(-c2ccccc2F)nc1CN1CCC(C(=O)NC2CCCc3ccccc32)CC1 (configuration not stated)	x	2*	x
COCCCNc1oc(COc2ccc(Cl)cc2Cl)nc1C#N	1	1.5	5
CCC(=O)N1CCc2cc(S(=O)(=O)NC(CC(C)C)C(=O)N3CCc4ccccc43)ccc21 (configuration not stated)	0.9	1	6
CN(C)CCNc1oc(COc2ccc(Cl)cc2Cl)nc1C#N	x	2*	x
C=CCN=C(NC#N)SCc1ccccc1Cl	0.9	0.8	7
CCc1c(C)[nH]c2nc3ccccc3n2c1=O	x	2.3*	x
C=C(C)CSc1nc(N)cc(=O)[nH]1	0.9	1	1
CCc1nc(SCC(=O)NNC(=O)C(C)C)c2ccccc2n1	x	2*	x
CCNC(=S)NNC(=O)c1cccc(Br)c1	x	1.2	x
Cc1ccc(=O)n(C(C(=O)NCc2ccco2)C(=O)c2ccc(F)cc2)c1 (configuration not stated)	1.1	1.4	10
Cc1noc(C)c1CSCC(=O)OCc1nc2ccccc2c(=O)n1CC#N	0.9	1.6	x
CC(C)OC(=O)CC12CN(C)CC(CC(=O)OC(C)C)(CN(C)C1)C2=O	x	1	x
COc1cc(S(=O)(=O)N2CCN(C)CC2)c(OC)cc1Br	0.9	1.3	17
COCCCn1c(Cc2ccccc2)nnc1SCC(=O)N1CCCCC1	0.8	1.3	8
Cc1cc(NCCCn2ccnc2)n2ncc(-c3ccccc3)c2n1	1	2.3*	5
Cc1ccccc1S(=O)(=O)Cc1ccc(C(=O)NCCCOC(C)C)o1	0.9	0.9	8

High-throughput results: PubChem, several laboratories
